In the library only some 4.1% were active in any assay of this set; here they are far more common.
hgDAF12 agonist = hgDAF-12 agonism, primary luciferase screen. AID 687014. hit rate 1.8% among 370,000. HEK293 GAL4-hgDAF12 UAS-luciferase reporter, agonist luminescence; normalized to butyrate control. activation, % at 6.8 µM;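 active = activation above a cutoff set at the mean of all screened compounds plus 3 SD, cut at about 10% in these data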
DAX1 inh-1 = DAX1 (NR0B1) inhibition, primary screen; HEK293T StAR-luciferase reporter, SF-1/DAX-1 repression relief; inhibition, % at 6.8 µM; hit rate 1.1% among 370,000;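 active = inhibition above the mean over all tested compounds plus 3 SD, cut at about 3.6% in these data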;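 note: higher inhibition means more luminescence from relief of DAX-1 repression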
ssDAF-12 act = S. stercoralis DAF-12 activation, primary screen; HEK293 ssDAF-12/GRIP1 lit1-tk-luc reporter, luminescence; % of 3 µM dafachronic acid response; activation, % at 6.8 µM; hit rate 1% among 370,000; AID 652126;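 active = activation above the mean over all tested compounds plus 3 SD, cut at about 0.9% in these data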
hcDAF12 agonist = H. contortus DAF-12 activation, primary screen. AID 652067. hit rate 1.4% among 370,000. HEK293 hcDAF-12 lit1-tk-luc reporter, luminescence; 0% DMSO, 100% Δ7-dafachronic acid. activation, % at 6.8 µM;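 active = activation above the mean of all tested compounds plus 3 SD, cut at about 5.5% in these data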
DAX1 inh-2 = NR0B1 (DAX1) inhibition. HEK293 Gal4-DAX1 luciferase reporter, luminescence. inhibition, % at 6.75 µM. P51843. hit rate 0.99% among 340,000. AID 504766;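 active = inhibition above the mean over all tested compounds plus 3 SD, cut at about 4.2% in these data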;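 note: inhibition shows as a rise in luminescence from relieved DAX1 repression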
Target sequence (P51843 207-470 limits assumed): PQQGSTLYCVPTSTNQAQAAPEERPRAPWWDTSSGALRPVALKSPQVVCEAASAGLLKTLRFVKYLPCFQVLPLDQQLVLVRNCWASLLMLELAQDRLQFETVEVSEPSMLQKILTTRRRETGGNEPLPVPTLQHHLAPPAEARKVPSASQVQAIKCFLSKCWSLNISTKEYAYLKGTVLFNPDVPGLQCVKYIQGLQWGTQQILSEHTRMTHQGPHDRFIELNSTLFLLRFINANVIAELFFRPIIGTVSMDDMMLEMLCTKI
A number is an active result.

How did COc1ccc(CNS(=O)(=O)/C=C/c2ccccc2CNC(=O)OC(C)(C)C)cc1 do in these assays?
hgDAF12 agonist: inactive; DAX1 inh-1: inactive; ssDAF-12 act: inactive; hcDAF12 agonist: inactive

Results for COc1cccc(CC(=O)N2CCN(C(=O)C(=O)c3ccc(OC)c(OC)c3)CC2)c1 ?
hgDAF12 agonist: inactive; DAX1 inh-1: inactive; ssDAF-12 act: inactive; hcDAF12 agonist: inactive

Results for CS(=O)(=O)N1N=C(c2cccs2)CC1c1ccc(Cl)o1 (configuration not stated) ?
hgDAF12 agonist: inactive; DAX1 inh-1: inactive; ssDAF-12 act: inactive; hcDAF12 agonist: inactive; DAX1 inh-2: inactive

Results for Cc1ccc2nc(-c3ccc(NC(=O)CSc4nnc(-c5ccccc5)n4Cc4ccco4)cc3)sc2c1 ?
hgDAF12 agonist: 12; DAX1 inh-1: inactive; ssDAF-12 act: inactive; hcDAF12 agonist: inactive

Results for O=C(OCC#CCSc1nnc(-c2cccc3ccccc23)o1)c1ccsc1 ?
hgDAF12 agonist: 11; ssDAF-12 act: inactive; hcDAF12 agonist: inactive

How did CC(=O)Nc1ccc(O)cc1 do in these assays?
hgDAF12 agonist: inactive; DAX1 inh-1: inactive; ssDAF-12 act: inactive; hcDAF12 agonist: inactive; DAX1 inh-2: 5.8

How did CCCCCC1CCC(c2ccc(/C(N)=N/O)cc2)CC1 (configuration not stated) do in these assays?
hgDAF12 agonist: inactive; DAX1 inh-1: inactive; ssDAF-12 act: inactive; hcDAF12 agonist: inactive; DAX1 inh-2: 5.5

How did O=C(NCc1ccccn1)c1cccc(NS(=O)(=O)c2ccccc2F)c1 do in these assays?
hgDAF12 agonist: inactive; DAX1 inh-1: inactive; ssDAF-12 act: inactive; hcDAF12 agonist: inactive; DAX1 inh-2: inactive

Results for O=C(Nc1ccc(Cl)cc1)c1ccc2ncsc2c1 ?
hgDAF12 agonist: inactive; DAX1 inh-1: inactive; ssDAF-12 act: inactive; hcDAF12 agonist: inactive; DAX1 inh-2: inactive

Results for Clc1cccc(Cc2c(-c3ccco3)nc3ccc(Br)cn23)c1 ?
hgDAF12 agonist: inactive; DAX1 inh-1: inactive; ssDAF-12 act: 1.9; hcDAF12 agonist: inactive

Results for O=C(Cc1ccc([N+](=O)[O-])cc1)NCC1CCCO1 (configuration not stated) ?
hgDAF12 agonist: inactive; DAX1 inh-1: inactive; ssDAF-12 act: inactive; hcDAF12 agonist: inactive; DAX1 inh-2: inactive

What do the screens show for `C#CCCCN([C@H](C(=O)OC)C(C)C)S(=O)(=O)c1ccccc1Br`?
hgDAF12 agonist: inactive; DAX1 inh-1: inactive; ssDAF-12 act: inactive; hcDAF12 agonist: inactive

How did Nc1nc(-c2ccccc2)c(C(=O)Nc2ccccc2)s1 do in these assays?
hgDAF12 agonist: inactive; DAX1 inh-1: inactive; ssDAF-12 act: inactive; hcDAF12 agonist: inactive; DAX1 inh-2: inactive

How did COc1ccc(NC(=O)CN(C)C(=O)CCCc2nc3ccccc3s2)cc1 do in these assays?
hgDAF12 agonist: inactive; DAX1 inh-1: inactive; ssDAF-12 act: inactive; hcDAF12 agonist: inactive; DAX1 inh-2: inactive

What do the screens show for `Nc1cccc(O)c1`?
hgDAF12 agonist: inactive; DAX1 inh-1: inactive; ssDAF-12 act: inactive; hcDAF12 agonist: inactive; DAX1 inh-2: inactive

How did CC(C(=O)N1c2ccccc2CC1C)N1CCN(S(=O)(=O)c2ccccc2F)CC1 (configuration not stated) do in these assays?
hgDAF12 agonist: inactive; DAX1 inh-1: inactive; ssDAF-12 act: inactive; hcDAF12 agonist: inactive; DAX1 inh-2: inactive

How did COCCNC(=O)CN(C(=O)Cn1nnc2ccccc21)c1ccc(C)c(F)c1 do in these assays?
hgDAF12 agonist: inactive; DAX1 inh-1: inactive; ssDAF-12 act: inactive; hcDAF12 agonist: inactive; DAX1 inh-2: inactive

How did CN1C(=O)[C@@]2(O[C@H]3C=CC=CN3C3=C2C(=O)CCC3)c2cccc(Br)c21 do in these assays?
hgDAF12 agonist: inactive; DAX1 inh-1: inactive; ssDAF-12 act: 0.9; hcDAF12 agonist: inactive

Results for COc1cccc(CN2CCNC(=O)C2CC(=O)N(C)CCC2CCOCC2)c1OC (configuration not stated) ?
hgDAF12 agonist: inactive; DAX1 inh-1: inactive; ssDAF-12 act: inactive; hcDAF12 agonist: inactive; DAX1 inh-2: 6.1

Results for Cc1cc(Cl)c2oc(C(=O)N(C)Cc3ccon3)c(C)c2c1 ?
hgDAF12 agonist: 13; DAX1 inh-1: inactive; ssDAF-12 act: inactive; hcDAF12 agonist: inactive; DAX1 inh-2: inactive

What do the screens show for `CCOC(=O)N1CCN(C(=O)COc2cc(=O)n(CC)c3ccccc23)CC1`?
hgDAF12 agonist: inactive; DAX1 inh-1: inactive; ssDAF-12 act: inactive; hcDAF12 agonist: inactive; DAX1 inh-2: 8.2

Results for C[C@H]1[C@@H](OC(=O)N2CCOCC2)CC[C@@]23CCCN2C(=O)CCC[C@@H]13 ?
hgDAF12 agonist: inactive; ssDAF-12 act: inactive; hcDAF12 agonist: inactive

How did C(=NN=Cc1c[nH]c2ccccc12)c1c[nH]c2ccccc12 do in these assays?
hgDAF12 agonist: inactive; DAX1 inh-1: inactive; ssDAF-12 act: inactive; hcDAF12 agonist: 6.1; DAX1 inh-2: inactive

How did N/C(=N\N=C\c1ccc([N+](=O)[O-])cc1)c1nonc1N do in these assays?
hgDAF12 agonist: 11; DAX1 inh-1: inactive; ssDAF-12 act: inactive; hcDAF12 agonist: inactive; DAX1 inh-2: inactive

Results for FC(F)(F)c1ccccc1NC(=S)OC1CCC12CCC(c1ccccc1)CC2 (configuration not stated) ?
hgDAF12 agonist: inactive; DAX1 inh-1: inactive; ssDAF-12 act: inactive; hcDAF12 agonist: inactive

What do the screens show for `COc1ccc(OC)c2sc(NC(=O)c3cccc(N4C(=O)CCC4=O)c3)nc12`?
hgDAF12 agonist: inactive; DAX1 inh-1: inactive; ssDAF-12 act: inactive; hcDAF12 agonist: inactive; DAX1 inh-2: 4.5

How did O=C(c1cc(-c2cccc(O)c2)on1)N1CCCC1 do in these assays?
hgDAF12 agonist: 13; DAX1 inh-1: inactive; ssDAF-12 act: inactive; hcDAF12 agonist: inactive; DAX1 inh-2: inactive

What do the screens show for `C/C(Cn1cnc([N+](=O)[O-])n1)=N\NC(=O)c1cccc(F)c1`?
hgDAF12 agonist: 11; DAX1 inh-1: inactive; ssDAF-12 act: inactive; hcDAF12 agonist: inactive; DAX1 inh-2: inactive

Results for CCOc1ccc(/C=C/C(=O)CCC(=O)O)cc1 ?
hgDAF12 agonist: inactive; DAX1 inh-1: inactive; ssDAF-12 act: inactive; hcDAF12 agonist: inactive; DAX1 inh-2: 5.8

What do the screens show for `CCc1ccc(S(=O)(=O)c2ccc(-n3nc(C)cc3N)cc2)cc1`?
hgDAF12 agonist: inactive; DAX1 inh-1: inactive; ssDAF-12 act: inactive; hcDAF12 agonist: inactive; DAX1 inh-2: inactive

What do the screens show for `O=C(Nc1nc2ccc(Cl)cc2s1)[C@@H]1CCCN1C(=O)c1cccs1`?
hgDAF12 agonist: inactive; DAX1 inh-1: inactive; ssDAF-12 act: inactive; hcDAF12 agonist: 5.7; DAX1 inh-2: inactive

Results for COc1cc2ccccc2cc1C(=O)Nc1ccc(N2CCN(C)CC2)cc1 ?
hgDAF12 agonist: 13; DAX1 inh-1: inactive; ssDAF-12 act: inactive; hcDAF12 agonist: inactive; DAX1 inh-2: inactive

How did COc1ccc(N2CCN(CCCNC(=S)Nc3c(C)cccc3C)CC2)cc1 do in these assays?
hgDAF12 agonist: inactive; DAX1 inh-1: inactive; ssDAF-12 act: inactive; hcDAF12 agonist: inactive; DAX1 inh-2: 5.6

How did O=[N+]([O-])c1cccc(-c2cnc3ccccc3n2)c1 do in these assays?
hgDAF12 agonist: inactive; DAX1 inh-1: inactive; ssDAF-12 act: 1.0; hcDAF12 agonist: inactive; DAX1 inh-2: inactive
